Source: PubChem BioAssay (The Scripps Research Institute Molecular Screening Center)
Shown is part of a subset that was picked to be rich in hits.
GBA activity up: glucocerebrosidase activity enhancement; P04062; L444P Gaucher fibroblasts, 4-MU-glucoside fluorescence, 3 days; activation, % at 10 µM; actives 0.44% (n = 30,000); AID 784; in the data active means activation above about 65%;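 further: 0% = vehicle wells and 100% = positive control wells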
Target sequence (P04062 whole entry L483P): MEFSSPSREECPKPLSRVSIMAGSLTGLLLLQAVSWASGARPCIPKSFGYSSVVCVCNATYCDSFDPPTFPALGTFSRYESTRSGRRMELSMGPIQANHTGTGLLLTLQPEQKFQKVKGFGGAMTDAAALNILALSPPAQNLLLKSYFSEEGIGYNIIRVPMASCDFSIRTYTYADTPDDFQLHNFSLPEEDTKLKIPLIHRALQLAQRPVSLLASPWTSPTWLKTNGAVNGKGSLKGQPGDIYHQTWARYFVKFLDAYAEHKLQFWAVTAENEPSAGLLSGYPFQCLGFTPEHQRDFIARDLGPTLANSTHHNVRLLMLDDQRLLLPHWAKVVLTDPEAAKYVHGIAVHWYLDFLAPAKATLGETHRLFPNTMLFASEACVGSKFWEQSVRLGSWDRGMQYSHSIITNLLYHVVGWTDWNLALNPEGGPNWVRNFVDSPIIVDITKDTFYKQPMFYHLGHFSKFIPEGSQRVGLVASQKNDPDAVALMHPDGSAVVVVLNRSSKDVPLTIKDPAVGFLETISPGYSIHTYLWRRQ
The depositor's hits bear a star.

SMILES | GBA activity up
Cc1ccc(OCC(=O)Nc2cccc(-c3nnc(-c4ccccc4)o3)c2)cc1 | 9.2
CC(=O)n1c2ccccc2c2c1c1ccccc1n2C | 6.9
CC(=O)Nc1cccc(OCC(O)Cn2cnc3ccccc32)c1 (centres undefined) | -12.4
C=CCNC(=O)CCCCC(=O)NCC=C | 2.5
COCCn1c(SCc2ccc(C(=O)OC)o2)nc2cc(Cl)ccc2c1=O | -7.9
COC(=O)C1=C(CN2CCCc3ccccc32)NC(=O)NC1c1ccc(F)cc1 (centres undefined) | -9.1
COc1ccc(-c2nnc(SC(C)C(=O)Nc3cccc(Cl)c3)o2)cc1 (centres undefined) | 15.5
Cc1ccc(-c2nnn(CC(=O)Nc3ccccc3N3CCOCC3)n2)cc1 | -17.8
O=C(c1ccc(=O)oc1)N1CCCc2ccccc21 | -15.8
CCOC(=O)COc1ccc(-c2nnc(-c3ccccc3)o2)cc1 | 78.1*
CC(C)(C)NC(=O)CSc1nnc(-c2ccco2)n1Cc1ccco1 | 78.3*
Cc1cc(C)nc(-n2nc(C)cc2NC(=O)c2cc3ccccc3oc2=O)n1 | 114.0*
N#Cc1c2n(c3c(=O)n(Cc4ccccc4Cl)cnc13)CCCCC2 | 68.0*
Cc1ccccc1CS(=O)(=O)Cc1ccc(C(=O)NCc2ccco2)o1 | 170.7*
CCNc1ccc(C(=O)OCC)cc1NC(=O)c1cccc(S(=O)(=O)N2CCOCC2)c1 | -4.4
CCN(CC)C(=O)CSc1nnc(-c2ccco2)n1Cc1ccco1 | -7.6
CCOC(=O)C1=C(N)OC2=C(C(=O)CCC2)C1c1ccccc1OCC (centres undefined) | -3.3
Cc1ccc2c(c1)C1C=CCC1C(C(=O)O)N2 (centres undefined) | 10.1
Cc1nc(N)sc1-c1nnc(SCC(=O)Nc2nccs2)n1C | -18.8
CCn1c(SCC(=O)N2CCN(c3ccccc3)CC2)nnc1-c1cc2cc(Cl)ccc2o1 | 90.2*
Cc1ccc(OCCCC(=O)Nc2ccc(S(=O)(=O)Nc3cc(C)on3)cc2)cc1 | -15.2
CN(Cc1cccs1)S(=O)(=O)c1cccs1 | -15.2
CCOCCCn1c(=N)c(C(=O)Nc2cc(C)on2)cc2c(=O)n3ccccc3nc21 | -12.3
Cc1nnc(Sc2nc(Sc3nnc(C)s3)nc(N3CCN(C)CC3)n2)s1 | -17.8
O=C(CCNS(=O)(=O)c1cccs1)N1CCc2ccccc2C1 | -8.8
SMILES | GBA activity up
CCNC(=O)c1cc2c(=O)n3cccc(C)c3nc2n1C | -17.6
Cc1c(C(=O)N2CCCc3ccccc32)oc2ccc(S(=O)(=O)N3CCOCC3)cc12 | -34.6
O=C(CSc1ncc(-c2ccc(F)cc2)[nH]1)Nc1cccc(O)c1 | 3.0
C1CCN(c2nc(N3CCCCC3)nc(N3CCNCC3)n2)CC1 | -64.8
COC(=O)CN1C(=O)C2(OCCCO2)c2cc(Br)ccc21 | 139.3*
CC(C)C(c1nnnn1C(C)(C)C)N1CCN(c2cccc(Cl)c2)CC1 (centres undefined) | -17.6
COc1ccccc1S(=O)(=O)Cc1ccc(C(=O)NC(C)c2ccc3c(c2)OCCO3)o1 (centres undefined) | -22.4
COC(=O)c1cn(C(=O)c2ccc(Br)o2)c2ccccc12 | -14.6
CC(C)(C)NC(=O)CSc1nncn1NCc1ccccc1 | 67.8*
CCOC(=O)CSc1nc(C2CC2)nc2ccccc12 | -0.1
CCCC(=O)n1nc(-c2ccc(OC)cc2)nc1N | 21.0
Cc1cc(C)nc(SCc2nnc(SCC(=O)Nc3ccccc3C)n2Cc2ccco2)n1 | -3.4
CCC(C)Oc1cccc(C(=O)Nc2ccccc2N2CCOCC2)c1 (centres undefined) | -1.7
COC(=O)CSc1nnc(-c2ccco2)n1Cc1ccco1 | -2.5
O=C(CCCn1c(=S)[nH]c2cc3c(cc2c1=O)OCO3)N1CCN(c2ncccn2)CC1 | 79.3*
CCOC(=O)Cn1cc(C(=O)c2cccs2)c2ccccc21 | -11.5
COCCCn1c(-c2ccsc2)nc2c1c(=O)[nH]c(=O)n2Cc1ccccc1 | -7.1
CC(C)c1nc(SCC(=O)NCc2ccc3c(c2)OCO3)c2c(=O)n(C)c(=O)n(C)c2n1 | 1.0
CC(C)Oc1cccc(C(=O)Nc2ccccc2N2CCOCC2)c1 | 65.2*
Cc1cccc(OC(C)C(=O)N(Cc2cccs2)C2CCS(=O)(=O)C2)c1C (centres undefined) | 5.6
Cc1cccc2sc(NC(=O)CN(C)S(=O)(=O)c3cccs3)nc12 | 76.5*
CCOC(=O)c1nnc(-c2ccccc2)o1 | -17.3
COc1cc(OC)nc(NC(=O)CSc2nc3ccccc3[nH]2)n1 | 3.6
CCOCCCNC(=O)c1cn(C)c(=O)c2cc(OC)c(OC)cc12 | -53.3
O=C(CCS(=O)(=O)c1cccc2nonc12)NCCc1ccccc1 | -8.1
SMILES | GBA activity up
CCN1CC=C2C(C1)C(c1ccc(Cl)s1)C(C#N)=C(N)C2(C#N)C#N (centres undefined) | -5.9
Cc1cccn2c(=O)c(C=Nc3ccccc3)c(NCCO)nc12 | -23.0
COc1ccccc1C(=O)N(Cc1cccs1)C1CCS(=O)(=O)C1 (centres undefined) | -21.2
CCOc1ccccc1-n1c(SCC(=O)N(CC)CC)nnc1-c1ccccn1 | -0.1
CCCn1c(SCC(N)=O)nnc1-c1ccco1 | -16.1
COc1cc(OC)nc(NC(=O)CSc2nnc(-c3ccccc3)n2C2CCCCC2)n1 | -1.6
N#CCc1ccc(NC(=O)Nc2cccc(Cl)c2)cc1 | 70.1*
CCOc1ccc(-c2nc(-c3ccc(OC)cc3)no2)cc1OCC | 1.4
O=C(OCCN1CCCCC1)c1cc2ccccc2o1 | 71.5*
COc1cc2c(C(=O)NCCCN3CCN(c4cccc(Cl)c4)CC3)cn(C)c(=O)c2cc1OC | 84.7*
CC1CN(S(=O)(=O)c2ccc(NC(=O)CCN3C(=O)c4ccccc4C3=O)cc2)CC(C)O1 (centres undefined) | -38.7
COc1ccc(S(=O)(=O)C(C#N)c2nc3ccccc3nc2N2CCC(C)CC2)cc1 (centres undefined) | 12.4
N#CN(CC(N)=O)c1nc(N2CCCCC2)nc(N2CCCCC2)n1 | -1.2
Cc1cnc(-c2nnc(N(C)C(=O)c3ccncc3)s2)cn1 | -2.4
COc1ccc2cc3cc(C(=O)NCCc4ccc(OC)c(OC)c4)oc3nc2c1 | -50.5
O=C1C2ON(c3ccc(Cl)cc3)C(c3ccco3)C2C(=O)N1c1ccccc1 (centres undefined) | 3.4
CC(OC(=O)c1cccs1)C(=O)NCc1cccs1 (centres undefined) | 1.4
COCCCn1c(SCC(=O)N2CCCCC2C)nnc1-c1ccco1 (centres undefined) | -3.1
CC1CCOC2(O1)C(=O)N(CN1CCN(c3ccccc3F)CC1)c1ccccc12 (centres undefined) | -53.3
Cc1ccc(C)c(NC(=O)C2CC(O)CN2C(=O)OC(C)(C)C)c1 (centres undefined) | 71.8*
O=C(CN1C(=O)c2ccccc2S1(=O)=O)NCc1ccccn1 | -13.4
N#Cc1ccc(CSc2nnc(-c3cnccn3)o2)cc1 | -20.2
CN1CCN(S(=O)(=O)c2ccc(NC(=O)Nc3cccc(Cl)c3)cc2)CC1 | 1.9
Nc1c(Br)cc(Br)c(N2CCCC2=O)c1Br | -14.8
Cn1c(-c2ccc(Br)o2)nc2ccccc21 | 5.0
SMILES | GBA activity up
C=CCN1CCN(C(c2ccccc2)c2nnnn2CCC(C)C)CC1 (centres undefined) | -3.9
Cc1ccn2cc(C(=O)Nc3ccccc3N3CCOCC3)nc2c1 | 91.6*
Cc1cc(-c2nnc(SCC(=O)NC3CCCC3)o2)no1 | -13.8
CC(=O)OC(C(=O)NCc1ccco1)c1ccncc1 (centres undefined) | -8.7
CCOC(=O)c1oc2c(CN3CCCCC3C)c(O)ccc2c(=O)c1-c1ccc(OC)c(OC)c1 (centres undefined) | -24.4
CC1(C)CC(=O)C=C(Nc2ccccc2F)C1 | 0.4
